Reference: PubChem BioAssay (NCI)
About 83,000 compounds went through this panel and 20% of them were active in at least one assay; those are over-represented in the sample as a whole.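 Activity criterion: percent growth below 10, measured after cells in 96-well plates were exposed to a single compound concentration for 48 hours.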 Unmarked numbers belong to inactive results. The source made the active and inactive calls.

System: PC-3 prostate
Test: NCI-60 one-dose screen, 48 h (100 = growth as untreated, 0 = no growth, -100 = all killed)
Conditions: 10 µM

| SMILES | growth |
| --- | --- |
| Nc1ccccc1NC(=O)CCCCC(=O)Nc1ccc2c(c1)/C(=C/c1ccc[nH]1)C(=O)N2 | 81.6% |
| COc1cc(-c2cc(/C=C/C(=O)c3ccc(N)cc3)[nH]n2)cc(OC)c1OC | 11.1% |
| O=C(O)CC(Cl)C(Cl)CC(=O)O (stereo not drawn) | 98.1% |
| Nc1nc(N)c(NC(=O)CNc2ccc(C(=O)O)cc2)c(N)n1 | 101% |
| COc1ccc(/C=C2/CN(CCC#N)C/C(=C\c3ccc(OC)cc3)C2=O)cc1 | -11.7% (active) |
| CCCCCC(=O)c1ccc(OCCCN2CCN(C(=O)OCC)CC2)cc1 | 78.7% |
| O=C(Nc1ccc(Cl)c(Cl)c1)Nc1c(Oc2ccc(Cl)c(Cl)c2)ccc(Cl)c1S(=O)(=O)O | 19.6% |
| COc1cc(/C=C2\CCCC3=C2N=C2SC=NN2C3c2cc(OC)c(OC)c(OC)c2)cc(OC)c1OC (stereo not drawn) | 66.4% |
| CCC(=O)N1C/C(=C/c2ccc(OC)cc2)C(=O)/C(=C/c2ccc(OC)cc2)C1 | 16.2% |
| O=C(c1ccc(Cl)cc1Cl)N1CCOCC1 | 96.4% |
| O=C(CC(C(=O)c1ccccc1)N1CCOCC1)c1ccccc1 (stereo not drawn) | 99.4% |
| COc1ccc2c(c1)O/C(=C\c1ccc([N+](=O)[O-])o1)C2=O | -2.47% (active) |
| COc1cc(Cl)cc(-c2nn(-c3cccc(NC(=O)Nc4cc(C(F)(F)F)cc(C(F)(F)F)c4)c3)cc2-c2ccncc2)c1 | -6.27% (active) |
| CCCCCCCCCCCCCCCCN(C(C)c1ccccc1)S(=O)(=O)c1ccc(OC)c(N)c1 (stereo not drawn) | 101% |
| C#Cc1ccc(-n2c(/C=C/c3ccc4ccccc4c3)nc3ncccc3c2=O)cc1 | 13.7% |
| CCN(CC)CCNC(=O)c1ccc(NC(C)=O)cc1 | 104% |
| COc1cc(C(=O)/C=C/c2cc(-c3cc(OC)c(OC)c(OC)c3)n[nH]2)cc(OC)c1OC | 12.9% |
| COc1cc(C)ccc1C(=O)c1ccc(C)cc1OC | 17.6% |
| O=C(Nc1cccc(Br)c1)c1cc(=O)[nH]c2ccccc12 | 79.2% |
| N=C(N)c1ccc(-c2ccc(-c3cccs3)o2)cc1 | 50.5% |
| CC(=O)N1C/C(=C/c2ccc(Cl)cc2)C(=O)/C(=C/c2ccc(Cl)cc2)C1 | -42.4% (active) |
| Cc1ccc(C(=O)Nc2cccc(F)c2)cc1NC(=O)C1(c2ncnc3[nH]ccc23)CC1 | 92.2% |
| COc1ccc(OC)c(NC(=O)c2sc3nc4c(cc3c2N)C(=O)CCC4)c1 | 80.4% |
